Laboratory results from PMC5700166.
Residue numbers refer to the chain shown, from its start.

Legend:
Assay in all cases: protein-binding microarray (PBM); PBM: ~300 nM protein, 6 mM HEPES pH 7.8, 80 mM KCl, 0.5 mM EDTA, 0.5 mM EGTA, 6% glycerol, 35 ng/ul poly-dIdC, 1% milk, 1 h, room temperature; Ap Aiptasia and Nv Nematostella (sea anemones) / Co Capsaspora / Aq Amphimedon (sponge) / Dm Drosophila / Hu human; RHD is the Rel homology domain; high values mean tight binding
Conditions in all cases: dsDNA, one strand shown
GST-Ap-NF-kB RHD = biological target: T1, GST-Ap-NF-kB RHD (Exaiptasia pallida (Aiptasia), UniProt A0A913YAJ5 2-422)
T1 sequence: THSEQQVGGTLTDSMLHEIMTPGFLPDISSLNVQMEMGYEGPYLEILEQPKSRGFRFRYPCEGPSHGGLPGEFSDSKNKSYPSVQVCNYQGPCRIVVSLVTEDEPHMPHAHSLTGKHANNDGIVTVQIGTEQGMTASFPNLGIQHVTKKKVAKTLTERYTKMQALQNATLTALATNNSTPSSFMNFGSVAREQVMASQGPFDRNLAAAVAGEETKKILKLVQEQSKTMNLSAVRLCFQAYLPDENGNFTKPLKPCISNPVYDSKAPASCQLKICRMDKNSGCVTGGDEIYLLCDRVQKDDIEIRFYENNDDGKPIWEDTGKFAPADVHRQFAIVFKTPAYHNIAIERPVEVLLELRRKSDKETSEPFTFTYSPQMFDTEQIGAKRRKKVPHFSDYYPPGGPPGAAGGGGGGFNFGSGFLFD

[1] = biological target: T2, GST-Nv-NF-kB (Cys allele) (Nematostella vectensis, UniProt E5G601 2-411)
T2 sequence: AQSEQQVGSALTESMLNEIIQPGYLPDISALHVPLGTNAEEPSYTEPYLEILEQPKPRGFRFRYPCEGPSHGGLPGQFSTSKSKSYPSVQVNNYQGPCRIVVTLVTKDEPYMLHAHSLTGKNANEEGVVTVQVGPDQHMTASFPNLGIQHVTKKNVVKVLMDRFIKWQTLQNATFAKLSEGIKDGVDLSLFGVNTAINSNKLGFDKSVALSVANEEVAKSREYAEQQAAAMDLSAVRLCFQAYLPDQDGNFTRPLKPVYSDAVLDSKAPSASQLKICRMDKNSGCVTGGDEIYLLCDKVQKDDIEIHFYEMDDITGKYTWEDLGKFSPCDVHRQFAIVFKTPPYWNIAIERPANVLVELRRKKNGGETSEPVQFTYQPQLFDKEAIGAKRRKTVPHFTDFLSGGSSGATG

[2] = biological target: T3, GST-Nv-NF-kB (Ser allele) (Nematostella vectensis, UniProt A7UNT2 2-411)
T3 sequence: T2 sequence with Q21R, C66S, S207N, E215Q, V217A, E225K, A268E, D399E

GST-Co-NF-kB = biological target: T4, GST-Co-NF-kB (Capsaspora owczarzaki, UniProt F1ARL5 200-546)
T4 sequence: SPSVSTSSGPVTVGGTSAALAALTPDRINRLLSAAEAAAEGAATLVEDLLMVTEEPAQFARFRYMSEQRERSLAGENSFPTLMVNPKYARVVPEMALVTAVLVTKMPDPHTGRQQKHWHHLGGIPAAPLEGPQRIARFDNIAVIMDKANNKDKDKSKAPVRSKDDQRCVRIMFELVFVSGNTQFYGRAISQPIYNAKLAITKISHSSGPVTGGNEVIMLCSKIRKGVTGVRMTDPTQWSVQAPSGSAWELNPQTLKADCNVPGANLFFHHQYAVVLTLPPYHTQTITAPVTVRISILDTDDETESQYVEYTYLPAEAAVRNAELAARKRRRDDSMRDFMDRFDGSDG

GST-Dm-Relish = biological target: T5, GST-Dm-Relish (Drosophila melanogaster, UniProt Q94527 99-473)
T5 sequence: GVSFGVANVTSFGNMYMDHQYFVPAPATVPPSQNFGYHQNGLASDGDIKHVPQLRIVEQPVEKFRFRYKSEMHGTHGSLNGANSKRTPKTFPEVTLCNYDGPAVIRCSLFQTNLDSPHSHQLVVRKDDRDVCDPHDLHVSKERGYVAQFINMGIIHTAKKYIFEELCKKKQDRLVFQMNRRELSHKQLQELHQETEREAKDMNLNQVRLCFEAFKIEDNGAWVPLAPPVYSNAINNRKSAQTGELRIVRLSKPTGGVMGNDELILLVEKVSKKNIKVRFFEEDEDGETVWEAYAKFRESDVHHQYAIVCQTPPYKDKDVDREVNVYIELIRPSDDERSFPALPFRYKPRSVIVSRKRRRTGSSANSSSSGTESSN

GST-Aq-NF-kB = biological target: T6, GST-Aq-NF-kB (Amphimedon queenslandica, UniProt A9Y5G7 2-389)
T6 sequence: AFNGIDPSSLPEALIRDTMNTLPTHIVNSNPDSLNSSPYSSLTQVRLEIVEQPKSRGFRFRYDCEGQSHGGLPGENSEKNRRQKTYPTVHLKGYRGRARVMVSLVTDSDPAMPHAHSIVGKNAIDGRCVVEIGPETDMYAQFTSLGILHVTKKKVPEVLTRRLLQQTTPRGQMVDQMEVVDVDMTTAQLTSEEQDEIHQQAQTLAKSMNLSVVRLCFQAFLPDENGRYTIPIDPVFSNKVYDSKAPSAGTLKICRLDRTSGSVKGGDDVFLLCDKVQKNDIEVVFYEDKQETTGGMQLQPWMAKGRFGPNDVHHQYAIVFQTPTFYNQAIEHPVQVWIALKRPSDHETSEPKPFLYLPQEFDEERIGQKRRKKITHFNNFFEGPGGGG

GST-Hu-p50 = GST-Hu-p50 (Homo sapiens, UniProt P19838 7-356)
Chain of GST-Hu-p50 (P19838 7-356): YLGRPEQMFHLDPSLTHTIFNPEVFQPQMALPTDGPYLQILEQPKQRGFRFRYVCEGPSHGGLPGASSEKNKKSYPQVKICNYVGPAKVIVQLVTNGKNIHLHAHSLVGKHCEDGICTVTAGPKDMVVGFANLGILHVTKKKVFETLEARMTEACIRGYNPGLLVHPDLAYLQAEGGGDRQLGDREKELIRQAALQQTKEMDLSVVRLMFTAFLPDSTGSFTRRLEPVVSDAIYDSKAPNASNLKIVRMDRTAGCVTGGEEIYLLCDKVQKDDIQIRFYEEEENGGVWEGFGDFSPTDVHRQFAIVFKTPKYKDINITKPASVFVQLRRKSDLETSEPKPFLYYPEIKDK

Sequence | binding signal (GST-Ap-NF-kB RHD) [z-score] | binding signal [1] [z-score] | binding signal [2] [z-score] | binding signal (GST-Co-NF-kB) [z-score] | binding signal (GST-Dm-Relish) [z-score] | binding signal (GST-Aq-NF-kB) [z-score] | binding signal (GST-Hu-p50) [z-score]
CCGATTAACATCAGCACTCCCCCTGATGTTAATCGGGTCTTGATTCGCTTGACGCTGCTG | 5.42 | 4.35 | 4.91 | 3.89 | 2.23 | 3.99 | 5.21
CCGATTAACATCAGGGGGGACTATGATGTTAATCGGGTCTTGATTCGCTTGACGCTGCTG | 5.46 | 5.17 | 4.88 | 5.47 | 4.09 | 4.64 | 3.99
CCGATTAACATCAACTTCCCCCCTGATGTTAATCGGGTCTTGATTCGCTTGACGCTGCTG | 7.03 | 6.37 | 6.34 | 9.16 | 7.29 | 6.32 | 5.76
CCGATTAACATCAAATTTCCCCTTGATGTTAATCGGGTCTTGATTCGCTTGACGCTGCTG | 8.8 | 10.8 | 13.2 | 7.98 | 7.38 | 8.06 | 7.51
CCGATTAACATCAACAAATTCCCTGATGTTAATCGGGTCTTGATTCGCTTGACGCTGCTG | 3.83 | 5.69 | 6.87 | 4.16 | 5.03 | 4.44 | 4.56
CCGATTAACATCAGGGAAGTCCCTGATGTTAATCGGGTCTTGATTCGCTTGACGCTGCTG | 9.31 | 11.7 | 9.19 | 1.97 | 10.4 | 10.2 | 6.58
CCGATTAACATCAAATTTCCCACTGATGTTAATCGGGTCTTGATTCGCTTGACGCTGCTG | 2.73 | 4.26 | 4.5 | 4.39 | 3.33 | 4.27 | 4.02
CCGATTAACATCAGGAAAATCCCTGATGTTAATCGGGTCTTGATTCGCTTGACGCTGCTG | 5.62 | 7.7 | 4.73 | 2.51 | 7.08 | 8.07 | 5.88
CCGATTAACATCACGGGAAATTCTGATGTTAATCGGGTCTTGATTCGCTTGACGCTGCTG | 5.1 | 6.52 | 5.98 | 5.06 | 3.57 | 6.47 | 4.83
CCGATTAACATCAAGGGGGAATCTGATGTTAATCGGGTCTTGATTCGCTTGACGCTGCTG | 8.47 | 8.91 | 9.87 | 8.32 | 6.04 | 6.38 | 7.36
CCGATTAACATCAGGGGGAATCATGATGTTAATCGGGTCTTGATTCGCTTGACGCTGCTG | 8.02 | 7.33 | 8.26 | 8.51 | 6.2 | 5.7 | 6.66
CCGATTAACATCAAGGGGGAAAATGATGTTAATCGGGTCTTGATTCGCTTGACGCTGCTG | 6.85 | 6.58 | 10.6 | 9.03 | 4.2 | 6.14 | 7.34
CCGATTAACATCAGGGGAGATAATGATGTTAATCGGGTCTTGATTCGCTTGACGCTGCTG | 5.17 | 5.28 | 5.56 | 6.03 | 1.79 | 2.74 | 3.67
CCGATTAACATCAGGGGAATTTATGATGTTAATCGGGTCTTGATTCGCTTGACGCTGCTG | 9.91 | 11.9 | 12.9 | 8.16 | 9.13 | 8.72 | 7.75
CCGATTAACATCAGGGAATTCTATGATGTTAATCGGGTCTTGATTCGCTTGACGCTGCTG | 5.04 | 6.52 | 6.75 | 3.81 | 3.59 | 5.61 | 4.8
CCGATTAACATCAAACTTCCCCTTGATGTTAATCGGGTCTTGATTCGCTTGACGCTGCTG | 6.88 | 9.28 | 9.81 | 5.46 | 7.55 | 7.66 | 6.98
CCGATTAACATCAAAATTGCCCCTGATGTTAATCGGGTCTTGATTCGCTTGACGCTGCTG | 3.3 | 4.73 | 5.76 | 3.12 | 2.43 | 4.55 | 5.1
CCGATTAACATCAAACATCCCCTTGATGTTAATCGGGTCTTGATTCGCTTGACGCTGCTG | 6.4 | 7.13 | 7.29 | 2.37 | 6.75 | 6.17 | 5.4
CCGATTAACATCATTTGGGAAAATGATGTTAATCGGGTCTTGATTCGCTTGACGCTGCTG | 1.08 | 3.26 | 4.46 | 2.04 | 1.08 | 1.67 | 2.23
